{"source": "PubChem BioAssay AID1159580", "about": "(chemical genetic matrix, 2015)", "assay": "chemical genetic growth profiling, strain panel (AID 1159580);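 further: tested at 20 µM; growth read once vehicle control cultures reached saturation at 30 °C; 1 = growth at the plate median or of vehicle wells; lower values mean less growth of the strain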", "conditions": "S. cerevisiae deletion strains, growth OD", "note": "Where “and” joins values, the source holds several entries; their conditions need not be identical. Equal values may be shown once. About 2,000 (36%) of roughly 5,500 compounds were called active. Inconclusive results (about 18%) are left out. The list shows a part of the results. Unmarked numbers belong to inactive results. No stated cut-off is given here; in the data, active means normalized growth mostly below about 0.91 (no sharp cut-off); inconclusive means no clear call, values can overlap the other calls; inactive means mostly above about 0.92.", "data": [{"smiles": "CCCSc1ccc2nc(NC(=O)OC)[nH]c2c1", "values": [{"measurement": "normalized growth", "setting": "locus YAL013W, strain DEP1, active compounds read low", "value": 0.995}, {"measurement": "normalized growth", "setting": "locus YAL021C, strain ccr4, active compounds read low", "value": 1.01}, {"measurement": "normalized growth", "setting": "locus YAL026C, strain drs2, active compounds read low", "value": 1.01}, {"measurement": "normalized growth", "setting": "locus YAL030W, strain snc1, active compounds read low", "value": 1}, {"measurement": "normalized growth", "setting": "locus YBL061C, strain skt5, active compounds read low", "value": 1.01}, {"measurement": "normalized growth", "setting": "locus YBR009C, strain hhf1, active compounds read low", "value": 1.01}, {"measurement": "normalized growth", "setting": "locus YBR021W, strain FUR4, active compounds read low", "value": "1.2 [resistant] (active)"}, {"measurement": "normalized growth", "setting": "locus YBR023C, strain chs3, active compounds read low", "value": 1.01}, {"measurement": "normalized growth", "setting": "locus YBR171W, strain sec66, active compounds read low", "value": 1.02}, {"measurement": "normalized growth", "setting": "locus YBR229C, strain ROT2, active compounds read low", "value": 0.992}, {"measurement": "normalized growth", "setting": "locus YBR231C, strain swc5, active compounds read low", "value": 0.922}, {"measurement": "normalized growth", "setting": "locus YBR279W, strain paf1, active compounds read low", "value": 1.01}, {"measurement": "normalized growth", "setting": "locus YCL011C, strain gbp2, active compounds read low", "value": 1.01}, {"measurement": "normalized growth", "setting": "locus YCL016C, strain dcc1, active compounds read low", "value": 1.01}, {"measurement": "normalized growth", "setting": "locus YCL029C, strain bik1, active compounds read low", "value": "0.82 (active)"}, {"measurement": "normalized growth", "setting": "locus YCL061C, strain MRC1, active compounds read low", "value": 1.01}, {"measurement": "normalized growth", "setting": "locus YCL069W, strain vba3, active compounds read low", "value": 1.01}, {"measurement": "normalized growth", "setting": "locus YCR088W, strain abp1, active compounds read low", "value": 1.01}, {"measurement": "normalized growth", "setting": "locus YDL005C, strain med2, active compounds read low", "value": 1.03}, {"measurement": "normalized growth", "setting": "locus YDL035C, strain GPR1, active compounds read low", "value": 0.99}, {"measurement": "normalized growth", "setting": "locus YDL040C, strain nat1, active compounds read low", "value": 1.01}, {"measurement": "normalized growth", "setting": "locus YDL074C, strain BRE1, active compounds read low", "value": 0.866}, {"measurement": "normalized growth", "setting": "locus YDL101C, strain DUN1, active compounds read low", "value": 0.993}, {"measurement": "normalized growth", "setting": "locus YDL134C, strain PPH21, active compounds read low", "value": 1.01}, {"measurement": "normalized growth", "setting": "locus YDL185W, strain tfp1, active compounds read low", "value": 0.93}, {"measurement": "normalized growth", "setting": "locus YDL192W, strain arf1, active compounds read low", "value": 0.971}, {"measurement": "normalized growth", "setting": "locus YDR001C, strain nth1, active compounds read low", "value": 1.01}, {"measurement": "normalized growth", "setting": "locus YDR069C, strain doa4, active compounds read low", "value": 0.998}, {"measurement": "normalized growth", "setting": "locus YDR101C, strain arx1, active compounds read low", "value": 0.961}, {"measurement": "normalized growth", "setting": "locus YDR137W, strain rgp1, active compounds read low", "value": 0.862}, {"measurement": "normalized growth", "setting": "locus YDR150W, strain NUM1, active compounds read low", "value": 0.977}, {"measurement": "normalized growth", "setting": "locus YDR159W, strain sac3, active compounds read low", "value": 1.04}, {"measurement": "normalized growth", "setting": "locus YDR162C, strain NBP2, active compounds read low", "value": 0.993}, {"measurement": "normalized growth", "setting": "locus YDR195W, strain ref2", "value": "1.15 [resistant] (active)"}, {"measurement": "normalized growth", "setting": "locus YDR297W, strain sur2, active compounds read low", "value": 1.01}, {"measurement": "normalized growth", "setting": "locus YDR318W, strain mcm21, active compounds read low", "value": 0.956}, {"measurement": "normalized growth", "setting": "locus YDR334W, strain swr1, active compounds read low", "value": 0.962}, {"measurement": "normalized growth", "setting": "locus YDR335W, strain msn5, active compounds read low", "value": 1.02}, {"measurement": "normalized growth", "setting": "locus YDR388W, active compounds read low", "value": 0.969}, {"measurement": "normalized growth", "setting": "locus YDR392W, strain spt3, active compounds read low", "value": 0.967}, {"measurement": "normalized growth", "setting": "locus YDR502C, strain sam2, active compounds read low", "value": 0.966}, {"measurement": "normalized growth", "setting": "locus YEL003W, strain gim4, active compounds read low", "value": "0.446 (active)"}, {"measurement": "normalized growth", "setting": "locus YEL037C, strain rad23, active compounds read low", "value": 1}, {"measurement": "normalized growth", "setting": "locus YEL061C, strain CIN8 (second series), active compounds read low", "value": 1.01}, {"measurement": "normalized growth", "setting": "locus YEL061C, strain CIN8, active compounds read low", "value": 0.997}, {"measurement": "normalized growth", "setting": "locus YER015W, strain faa2, active compounds read low", "value": 1}, {"measurement": "normalized growth", "setting": "locus YER016W, strain bim1, active compounds read low", "value": 1.01}, {"measurement": "normalized growth", "setting": "locus YER110C, active compounds read low", "value": 0.976}, {"measurement": "normalized growth", "setting": "locus YER111C, strain swi4, active compounds read low", "value": 1.02}, {"measurement": "normalized growth", "setting": "locus YER155C, strain BEM2 (second series), active compounds read low", "value": 0.999}, {"measurement": "normalized growth", "setting": "locus YER155C, strain BEM2, active compounds read low", "value": 0.991}, {"measurement": "normalized growth", "setting": "locus YER167W, strain BCK2, active compounds read low", "value": 0.988}, {"measurement": "normalized growth", "setting": "locus YFR010W, strain ubp6, active compounds read low", "value": 1.02}, {"measurement": "normalized growth", "setting": "locus YGL078C, strain dbp3, active compounds read low", "value": 0.955}, {"measurement": "normalized growth", "setting": "locus YGL086W, strain mad1, active compounds read low", "value": 0.974}, {"measurement": "normalized growth", "setting": "locus YGL167C, strain pmr1, active compounds read low", "value": 1.02}, {"measurement": "normalized growth", "setting": "locus YGL173C, strain kem1, active compounds read low", "value": 1.02}, {"measurement": "normalized growth", "setting": "locus YGL227W, strain vid30, active compounds read low", "value": 1}, {"measurement": "normalized growth", "setting": "locus YGL240W, strain doc1, active compounds read low", "value": 1.01}, {"measurement": "normalized growth", "setting": "locus YGL248W, strain PDE1, active compounds read low", "value": 0.996}, {"measurement": "normalized growth", "setting": "locus YGL253W, strain hxk2, active compounds read low", "value": 1.01}, {"measurement": "normalized growth", "setting": "locus YGR078C, strain PAC10, active compounds read low", "value": "0.11 (active)"}, {"measurement": "normalized growth", "setting": "locus YGR135W, strain pre9, active compounds read low", "value": 0.944}, {"measurement": "normalized growth", "setting": "locus YGR229C, strain SMI1, active compounds read low", "value": 0.968}, {"measurement": "normalized growth", "setting": "locus YGR252W, strain gcn5, active compounds read low", "value": 1.16}, {"measurement": "normalized growth", "setting": "locus YHR013C, strain ard1, active compounds read low", "value": 1.01}, {"measurement": "normalized growth", "setting": "locus YHR027C, strain rpn1, active compounds read low", "value": 1.01}, {"measurement": "normalized growth", "setting": "locus YHR030C, strain SLT2, active compounds read low", "value": "0.99 and 0.897"}, {"measurement": "normalized growth", "setting": "locus YHR079C, strain IRE1 (second series), active compounds read low", "value": 0.942}, {"measurement": "normalized growth", "setting": "locus YHR079C, strain IRE1, active compounds read low", "value": 0.933}, {"measurement": "normalized growth", "setting": "locus YHR094C, strain hxt1, active compounds read low", "value": 0.965}, {"measurement": "normalized growth", "setting": "locus YHR129C, strain ARP1, active compounds read low", "value": 0.983}, {"measurement": "normalized growth", "setting": "locus YHR142W, strain chs7, active compounds read low", "value": 1.01}, {"measurement": "normalized growth", "setting": "locus YHR200W, strain rpn10, active compounds read low", "value": 0.951}, {"measurement": "normalized growth", "setting": "locus YIL066C, strain RNR3, active compounds read low", "value": 0.98}, {"measurement": "normalized growth", "setting": "locus YIL073C, strain SPO22, active compounds read low", "value": 0.894}, {"measurement": "normalized growth", "setting": "locus YIL125W, strain kgd1, active compounds read low", "value": 0.98}, {"measurement": "normalized growth", "setting": "locus YIR030C, strain dcg1, active compounds read low", "value": 0.983}, {"measurement": "normalized growth", "setting": "locus YJL092W, strain hpr5, active compounds read low", "value": 1}, {"measurement": "normalized growth", "setting": "locus YJL095W, strain BCK1 (second series), active compounds read low", "value": 1.01}, {"measurement": "normalized growth", "setting": "locus YJL095W, strain BCK1, active compounds read low", "value": "0.95 and 0.922"}, {"measurement": "normalized growth", "setting": "locus YJL115W, strain asf1, active compounds read low", "value": 1.02}, {"measurement": "normalized growth", "setting": "locus YJL129C, strain trk1, active compounds read low", "value": 1.01}, {"measurement": "normalized growth", "setting": "locus YJL134W, strain LCB3, active compounds read low", "value": 0.992}, {"measurement": "normalized growth", "setting": "locus YJL154C, strain vps35, active compounds read low", "value": 1}, {"measurement": "normalized growth", "setting": "locus YJL164C, strain tpk1, active compounds read low", "value": 1.01}, {"measurement": "normalized growth", "setting": "locus YJL166W, strain qcr8, active compounds read low", "value": 1}, {"measurement": "normalized growth", "setting": "locus YJL168C, strain set2, active compounds read low", "value": 0.969}, {"measurement": "normalized growth", "setting": "locus YJL187C, strain SWE1 (second series), active compounds read low", "value": 0.963}, {"measurement": "normalized growth", "setting": "locus YJL187C, strain SWE1, active compounds read low", "value": 1}, {"measurement": "normalized growth", "setting": "locus YJR043C, strain POL32, active compounds read low", "value": 0.967}, {"measurement": "normalized growth", "setting": "locus YJR066W, strain TOR1, active compounds read low", "value": 0.909}]}]}
